# Publication PMC11006913
# Assays:
# Experiment in all cases: PBM; 200 nM protein, PBS
# Settings in all cases: dsDNA, one strand shown
# VENTX = biological target: T1, VENTX (Homo sapiens, UniProt O95231 78-163)
# T1 sequence: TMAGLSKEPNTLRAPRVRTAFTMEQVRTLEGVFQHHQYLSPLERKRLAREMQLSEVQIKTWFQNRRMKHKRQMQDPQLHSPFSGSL
# PAX4 = biological target: T2, PAX4 (Homo sapiens, UniProt O43316 9-242, R200K)
# T2 sequence: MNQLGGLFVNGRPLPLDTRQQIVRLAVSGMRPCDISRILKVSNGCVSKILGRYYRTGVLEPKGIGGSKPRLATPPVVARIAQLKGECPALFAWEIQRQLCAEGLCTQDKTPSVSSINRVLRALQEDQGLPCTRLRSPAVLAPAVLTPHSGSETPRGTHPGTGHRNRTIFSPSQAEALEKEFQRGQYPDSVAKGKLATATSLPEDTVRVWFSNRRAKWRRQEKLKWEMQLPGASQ
# HOXA7 [1] = biological target: HOXA7 (Homo sapiens, UniProt P31268 116-202)
# HOXB6 [2] = biological target: HOXB6 (Homo sapiens, UniProt P17509 132-218, K202E)
# HOXA7 [3] = biological target: HOXA7 (Homo sapiens, UniProt P31268 116-202, W177C)
# HOXB6 [4] = biological target: HOXB6 (Homo sapiens, UniProt P17509 132-218)
# HOXB9 [5] = biological target: HOXB9 (Homo sapiens, UniProt P17482 171-250, T197M)
# HOXB9 [6] = biological target: HOXB9 (Homo sapiens, UniProt P17482 171-250)
# HOXB9 [7] = biological target: HOXB9 (Homo sapiens, UniProt P17482 171-250, R186Q)
# HOXC10 = HOXC10 (Homo sapiens, UniProt Q9NYD6 254-340, K271E)
# HOXC9 [8] = biological target: HOXC9 (Homo sapiens, UniProt P31274 178-260, K195R)
# HOXC9 [9] = biological target: HOXC9 (Homo sapiens, UniProt P31274 178-260)
# HOXD13 [10] = biological target: HOXD13 (Homo sapiens, UniProt P35453 263-343, T313R)
# HOXC9 [11] = biological target: HOXC9 (Homo sapiens, UniProt P31274 178-260, R193K)
# HOXD13 [12] = biological target: HOXD13 (Homo sapiens, UniProt P35453 263-343)
# HOXD13 [13] = biological target: HOXD13 (Homo sapiens, UniProt P35453 263-343, T313A)
# HOXC9 [14] = biological target: HOXC9 (Homo sapiens, UniProt P31274 178-260, R222W)
# Sequence of HOXC9 (Homo sapiens, UniProt P31274 178-260, R222W) (P31274 178-260 R222W): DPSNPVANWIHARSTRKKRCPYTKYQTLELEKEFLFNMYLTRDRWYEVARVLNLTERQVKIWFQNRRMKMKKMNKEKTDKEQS
# Sequence of HOXA7 (Homo sapiens, UniProt P31268 116-202, W177C) (P31268 116-202 W177C): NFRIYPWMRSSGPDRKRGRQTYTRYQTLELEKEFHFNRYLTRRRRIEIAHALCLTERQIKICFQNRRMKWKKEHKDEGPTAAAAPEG
# Sequence of HOXA7 (Homo sapiens, UniProt P31268 116-202) (P31268 116-202): as the sequence (P31268 116-202 W177C) above, with C62W counted along it
# Sequence of HOXB9 (Homo sapiens, UniProt P17482 171-250, T197M) (P17482 171-250 T197M): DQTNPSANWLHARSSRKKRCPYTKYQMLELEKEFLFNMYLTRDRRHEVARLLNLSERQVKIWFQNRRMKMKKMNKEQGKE
# Sequence of HOXB6 (Homo sapiens, UniProt P17509 132-218, K202E) (P17509 132-218 K202E): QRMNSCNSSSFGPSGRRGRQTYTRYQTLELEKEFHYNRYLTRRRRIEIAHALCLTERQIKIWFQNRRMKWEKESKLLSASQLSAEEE
# Sequence of HOXB6 (Homo sapiens, UniProt P17509 132-218) (P17509 132-218): as the sequence (P17509 132-218 K202E) above, with E71K counted along it
# Sequence of HOXB9 (Homo sapiens, UniProt P17482 171-250) (P17482 171-250): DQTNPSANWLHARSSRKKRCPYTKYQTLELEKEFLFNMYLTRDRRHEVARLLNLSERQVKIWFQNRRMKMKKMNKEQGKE
# Sequence of HOXC10 (Q9NYD6 254-340 K271E): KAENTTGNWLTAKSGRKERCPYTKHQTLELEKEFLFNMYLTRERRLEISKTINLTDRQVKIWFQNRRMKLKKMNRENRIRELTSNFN
# Sequence of HOXC9 (Homo sapiens, UniProt P31274 178-260, R193K) (P31274 178-260 R193K): as the sequence (P31274 178-260 R222W) above, with R16K, W45R counted along it
# Sequence of HOXC9 (Homo sapiens, UniProt P31274 178-260, K195R) (P31274 178-260 K195R): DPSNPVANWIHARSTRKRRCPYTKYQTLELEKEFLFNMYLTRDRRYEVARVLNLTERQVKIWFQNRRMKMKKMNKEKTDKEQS
# Sequence of HOXC9 (Homo sapiens, UniProt P31274 178-260) (P31274 178-260): as the sequence (P31274 178-260 R222W) above, with W45R counted along it
# Sequence of HOXB9 (Homo sapiens, UniProt P17482 171-250, R186Q) (P17482 171-250 R186Q): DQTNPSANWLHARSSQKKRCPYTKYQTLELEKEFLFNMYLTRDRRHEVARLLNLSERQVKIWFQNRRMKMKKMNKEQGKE
# Sequence of HOXD13 (Homo sapiens, UniProt P35453 263-343, T313R) (P35453 263-343 T313R): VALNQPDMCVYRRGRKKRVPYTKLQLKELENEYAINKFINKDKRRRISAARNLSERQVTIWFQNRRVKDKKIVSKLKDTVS
# Sequence of HOXD13 (Homo sapiens, UniProt P35453 263-343, T313A) (P35453 263-343 T313A): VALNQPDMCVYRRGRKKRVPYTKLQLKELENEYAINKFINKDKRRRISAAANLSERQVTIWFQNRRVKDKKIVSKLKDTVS
# Sequence of HOXD13 (Homo sapiens, UniProt P35453 263-343) (P35453 263-343): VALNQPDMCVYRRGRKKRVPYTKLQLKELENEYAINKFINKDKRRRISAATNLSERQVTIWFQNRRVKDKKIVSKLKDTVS
sequence,measurement,setting,value
ATTAATCG,binding signal,VENTX,"12.5 upbm affinity estimate (log intensity, higher = more binding, comparable within an allelic series)"
same,binding signal,PAX4,"11.6 upbm affinity estimate (log intensity, higher = more binding, comparable within an allelic series)"
AGTCATTA,binding signal,HOXA7 [1],"11.5 upbm affinity estimate (log intensity, higher = more binding, comparable within an allelic series)"
same,binding signal,HOXB6 [2],"9.89 upbm affinity estimate (log intensity, higher = more binding, comparable within an allelic series)"
same,binding signal,HOXA7 [3],"8.85 upbm affinity estimate (log intensity, higher = more binding, comparable within an allelic series)"
same,binding signal,HOXB6 [4],"11.7 upbm affinity estimate (log intensity, higher = more binding, comparable within an allelic series)"
GGAGCTCC,binding signal,HOXB9 [5],"8.62 upbm affinity estimate (log intensity, higher = more binding, comparable within an allelic series)"
same,binding signal,HOXB9 [6],"8.6 upbm affinity estimate (log intensity, higher = more binding, comparable within an allelic series)"
same,binding signal,HOXB9 [7],"8.62 upbm affinity estimate (log intensity, higher = more binding, comparable within an allelic series)"
GCCGCCGC,binding signal,VENTX,"7.88 upbm affinity estimate (log intensity, higher = more binding, comparable within an allelic series)"
GGTCATTA,binding signal,HOXB9 [5],"10 upbm affinity estimate (log intensity, higher = more binding, comparable within an allelic series)"
same,binding signal,VENTX,"12.4 upbm affinity estimate (log intensity, higher = more binding, comparable within an allelic series)"
same,binding signal,HOXA7 [1],"11.8 upbm affinity estimate (log intensity, higher = more binding, comparable within an allelic series)"
same,binding signal,HOXB6 [2],"9.99 upbm affinity estimate (log intensity, higher = more binding, comparable within an allelic series)"
same,binding signal,HOXC10,"12 upbm affinity estimate (log intensity, higher = more binding, comparable within an allelic series)"
same,binding signal,HOXA7 [3],"8.85 upbm affinity estimate (log intensity, higher = more binding, comparable within an allelic series)"
same,binding signal,HOXB6 [4],"12.1 upbm affinity estimate (log intensity, higher = more binding, comparable within an allelic series)"
ACTAATGG,binding signal,VENTX,"12.8 upbm affinity estimate (log intensity, higher = more binding, comparable within an allelic series)"
GTTAATGA,binding signal,VENTX,"12.6 upbm affinity estimate (log intensity, higher = more binding, comparable within an allelic series)"
same,binding signal,HOXA7 [1],"11.3 upbm affinity estimate (log intensity, higher = more binding, comparable within an allelic series)"
same,binding signal,HOXB6 [2],"9.94 upbm affinity estimate (log intensity, higher = more binding, comparable within an allelic series)"
same,binding signal,HOXC10,"11.9 upbm affinity estimate (log intensity, higher = more binding, comparable within an allelic series)"
same,binding signal,HOXA7 [3],"8.79 upbm affinity estimate (log intensity, higher = more binding, comparable within an allelic series)"
same,binding signal,HOXB6 [4],"11.8 upbm affinity estimate (log intensity, higher = more binding, comparable within an allelic series)"
CCGCCTAG,binding signal,HOXB9 [5],"8.4 upbm affinity estimate (log intensity, higher = more binding, comparable within an allelic series)"
same,binding signal,HOXB9 [6],"8.41 upbm affinity estimate (log intensity, higher = more binding, comparable within an allelic series)"
same,binding signal,HOXB9 [7],"8.38 upbm affinity estimate (log intensity, higher = more binding, comparable within an allelic series)"
CGAGGCAC,binding signal,HOXC9 [8],"9.69 upbm affinity estimate (log intensity, higher = more binding, comparable within an allelic series)"
same,binding signal,HOXC9 [9],"9.79 upbm affinity estimate (log intensity, higher = more binding, comparable within an allelic series)"
same,binding signal,HOXD13 [10],"9.57 upbm affinity estimate (log intensity, higher = more binding, comparable within an allelic series)"
same,binding signal,HOXC9 [11],"9.72 upbm affinity estimate (log intensity, higher = more binding, comparable within an allelic series)"
same,binding signal,HOXD13 [12],"9.71 upbm affinity estimate (log intensity, higher = more binding, comparable within an allelic series)"
same,binding signal,HOXD13 [13],"9.78 upbm affinity estimate (log intensity, higher = more binding, comparable within an allelic series)"
same,binding signal,HOXC9 [14],"9.7 upbm affinity estimate (log intensity, higher = more binding, comparable within an allelic series)"
CGGGGGTC,binding signal,HOXC9 [8],"9.59 upbm affinity estimate (log intensity, higher = more binding, comparable within an allelic series)"
same,binding signal,HOXB6 [2],"8.98 upbm affinity estimate (log intensity, higher = more binding, comparable within an allelic series)"
same,binding signal,HOXC9 [9],"9.65 upbm affinity estimate (log intensity, higher = more binding, comparable within an allelic series)"
same,binding signal,HOXC9 [11],"9.62 upbm affinity estimate (log intensity, higher = more binding, comparable within an allelic series)"
same,binding signal,HOXC9 [14],"9.59 upbm affinity estimate (log intensity, higher = more binding, comparable within an allelic series)"
same,binding signal,HOXB6 [4],"9.04 upbm affinity estimate (log intensity, higher = more binding, comparable within an allelic series)"
